Results as given in the supplement of paper PMC10670038.
Structures can show the parent of a compound that is named as a salt. ± gives the standard deviation of the averaged measurements. Whole data set: some 2,000 compounds, median “relative cell viability vs DMSO, compound alone” near 1.1, cut for the lowest 2% near 0.29. The entries come from a sample that favours the lowest values as a whole.

tested on: TE10; assay: relative cell viability vs DMSO, compound alone (fraction); TE10 is an esophageal squamous carcinoma line; higher = less cytotoxic; conditions: 2 µM; 48 h
Method: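 TE10 ESCC cells (1,000/well, 384-well plates) were treated with Selleck bioactive library compounds at 2 uM alone for 48 h. Viability was read by CellTiter-Glo and expressed relative to DMSO wells. Two technical replicates (A, B).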

Going from C[C@H]1CCC/C=C/[C@@H]2C[C@H](O)C[C@H]2[C@H](O)/C=C/C(=O)O1 [Brefeldin A] to CN1C2CC(O)CC1C1OC12 (stereo not given) [Scopine], the relative cell viability rises from 0.2497 ± 0.0017 to 0.808 ± 0.14.

Going from Cc1c(Cl)c(OCC(=O)N2CCN(C)CC2)nc2sc(C(=O)NC3CC3)c(N)c12 to Cc1sc2c(c1C)C(c1ccc(Cl)cc1)=NC(CC(N)=O)c1nnc(C)n1-2 (stereo not given), the relative cell viability falls from 1.04 ± 0.019 to 0.954 ± 0.053.

Compared with Cc1cc(C(C#N)c2ccc(Cl)cc2)c(Cl)cc1NC(=O)c1cc(I)cc(I)c1O (stereo not given) [Closantel], Cc1sc2c(c1C)C(c1ccc(Cl)cc1)=N[C@@H](CC(=O)OC(C)(C)C)c1nnc(C)n1-2 is lower in relative cell viability: 1.12 ± 0.019 for the first, 0.9008 ± 0.0079 for the second.

Going from O=S(=O)(F)Cc1ccccc1 to O=C(O)CCCc1ccc(N(CCCl)CCCl)cc1 [Chloroambucil], the relative cell viability rises from 0.978 ± 0.021 to 1.14 ± 0.012.

First: C=CC[C@]1(O)CC[C@H]2[C@@H]3CCC4=CC(=O)CCC4=C3C=C[C@@]21C [Altrenogest]
Second: CC1=C(O)C(=O)C=C2C1=CC=C1[C@@]2(C)CC[C@@]2(C)[C@@H]3C[C@](C)(C(=O)O)CC[C@]3(C)CC[C@]12C [Celastrol]
The relative cell viability of the first is higher: 1.115 ± 0.0019 for the first, 0.306 ± 0.0087 for the second.

Going from Cc1c(N)nc(C(CC(N)=O)NCC(N)C(N)=O)nc1C(=O)NC(C(=O)NC(C)C(O)C(C)C(=O)NC(C(=O)NCCc1nc(-c2nc(C(=O)NCCC[S+](C)C)cs2)cs1)C(C)O)C(O[C@@H]1O[C@@H](CO)[C@@H](O)[C@H](O)[C@@H]1O[C@H]1O[C@H](CO)[C@@H](O)[C@H](OC(N)=O)[C@@H]1O)c1cnc[nH]1 (stereo not given in full) [Bleomycin Sulfate] to C[C@@H]1CC[C@@]2(OC1)O[C@H]1C[C@H]3[C@@H]4CC=C5C[C@@H](O[C@@H]6O[C@H](CO)[C@@H](O[C@@H]7O[C@@H](C)[C@H](O)[C@@H](O)[C@H]7O)[C@H](O)[C@H]6O[C@@H]6O[C@@H](C)[C@H](O)[C@@H](O)[C@H]6O)CC[C@]5(C)[C@H]4CC[C@]3(C)[C@H]1[C@@H]2C [Dioscin], the relative cell viability falls from 0.856 ± 0.038 to 0.189 ± 0.051.

First: O=C1CCC[C@@H]2[C@H]3CCCN4CCC[C@@H](CN12)[C@@H]34 [(+)-Matrine]
Second: CC(C)=CCC[C@]1(C)C=Cc2c(O)c3c(c(CC=C(C)C)c2O1)O[C@]12C(=C[C@@H]4C[C@H]1C(C)(C)O[C@@]2(C/C=C(/C)C(=O)O)C4=O)C3=O [Gambogic Acid]
The relative cell viability of the first is higher: 1.1 ± 0.059 for the first, 0.0673 ± 0.0049 for the second.

In the case of O=[N+]([O-])C=Cc1ccc2c(c1)OCO2 [MNS (3,4-Methylenedioxy-β-nitrostyrene, MDBN)], the relative cell viability is reported as 0.742 ± 0.054.
